Assay outcomes (PubChem)
PNC inhibitor – inhibitors of perinucleolar compartment assembly; PC3M PTB-GFP, PNC prevalence imaging, 16 h; stronger effect = lower value; activity change (PNC), negative = inhibition, % at 10 µM; 140,000 compounds, 3.1% hits;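 active = readout at or below -70, meaning at least 70% loss of cells showing the perinucleolar compartment, a nuclear body marking cancer cells; inconclusive = readout between -30 and a set limit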;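 note: plate controls were DMSO wells for no effect and camptothecin positive control wells for full effect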
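Read-out is percentage of cells bearing a perinucleolar compartment, from automated 20x imaging of fixed, Hoechst-stained PC3M PTB-GFP cells. Cells were seeded 4 h, then exposed 16 h to compound (23 nl of library stock) in duplicate plates.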
ALOX12 inhib – 12-hLO (ALOX12) enzyme inhibition | P18054 | purified 12-hLO, xylenol orange hydroperoxide absorbance | Potency, µM (titrated, usually from 57.1 µM), for the others: at the top dose activity change, negative = inhibition, hits mostly inhibitors | 150,000 compounds, 0.12% hits | AID 1452; note: potency is the fitted concentration of half-maximal effect; nearly all actives have a fitted effect of over 55% in size
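Purified human 12hLO (150 nM final) was preincubated with compounds for 15 min at room temperature in 25 mM Hepes pH 7.0, 0.01% Triton X-100, then reacted with 40 uM arachidonic acid for 30 min. Hydroperoxide was detected with ferrous iron/xylenol orange.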
15-hLO-2 inh – blocks human 15-lipoxygenase 2 activity; AID 881; purified 15hLO-2, xylenol orange hydroperoxide absorbance; Potency, µM (doses to about 57.1 µM), inactives show at the top dose activity change, negative = inhibition, hits mostly inhibitors; 110,000 compounds, 0.56% hits; note: potency is the fitted concentration of half-maximal effect; nearly all actives have a fitted effect of over 60% in size
Target sequence (O15296 whole entry, looked up): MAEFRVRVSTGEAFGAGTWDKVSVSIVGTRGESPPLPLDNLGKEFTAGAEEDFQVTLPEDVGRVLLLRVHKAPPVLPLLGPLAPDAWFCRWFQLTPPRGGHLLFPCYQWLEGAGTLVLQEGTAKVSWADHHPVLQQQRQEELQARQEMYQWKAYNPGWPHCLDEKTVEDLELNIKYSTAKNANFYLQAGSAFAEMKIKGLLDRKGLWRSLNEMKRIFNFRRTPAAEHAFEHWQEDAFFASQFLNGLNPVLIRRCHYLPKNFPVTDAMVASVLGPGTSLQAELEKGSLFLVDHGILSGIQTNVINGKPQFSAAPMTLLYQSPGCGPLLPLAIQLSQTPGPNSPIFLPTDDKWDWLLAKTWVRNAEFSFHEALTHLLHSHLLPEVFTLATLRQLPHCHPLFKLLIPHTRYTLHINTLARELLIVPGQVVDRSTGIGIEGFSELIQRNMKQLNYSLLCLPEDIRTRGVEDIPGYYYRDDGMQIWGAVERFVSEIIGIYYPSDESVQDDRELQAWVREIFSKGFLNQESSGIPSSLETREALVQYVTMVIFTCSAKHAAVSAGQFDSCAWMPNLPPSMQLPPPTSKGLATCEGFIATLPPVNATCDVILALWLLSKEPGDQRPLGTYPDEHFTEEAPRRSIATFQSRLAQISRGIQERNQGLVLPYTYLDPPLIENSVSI
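Screening format was qHTS against 50 nM purified 15hLO-2 in Hepes pH 7.5 with detergent. Activity follows hydroperoxide formation from 45 uM arachidonic acid, measured as 573:405 nm absorbance ratio of the ferric-xylenol orange complex.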
Numbers without * were called inactive; ? = inconclusive; · = no result shown; [ ] = remark or other dose. In the library only some 3.1% were active in any assay of this set; here they are far more common. Unless noted, calls come from the whole dose curve; as a rule, active = well fitted curve in the direction sought with a large enough effect; inconclusive = small, poorly fitted or top-dose-only effect, or another doubt; inactive = no such curve, though single readings can be large; an effect the other way counts as inactive or inconclusive. Unless noted, % is set by controls: 0 for no effect and ±100 for the full control effect.

SMILES	PNC inhibitor	ALOX12 inhib	15-hLO-2 inh
COc1ccc(C2C(C(=O)NCc3ccccn3)c3ccccc3C(=O)N2C)cc1OC (centres undefined)	-88.4*	-4.3%	4.6%
Cc1onc(-c2c(F)cccc2Cl)c1C(=O)NCCc1ccc(S(N)(=O)=O)cc1	-94.7*	1.6%	1.8%
CCCc1c(C)c2cccc(C)c2[nH]c1=O	-18.6	-7.8%	1.8%
Cc1ccc(C2Nc3ccccc3NC3=C2C(=O)OC(C)C3)cc1 (centres undefined)	?	-0.3%	·
Cc1ccc(N=CC2=C(O)CC(C)(C)CC2=O)nc1	9.8	-11.4%	0.0%
O=C(Cn1ccc2ccccc2c1=O)NCCC(=O)NC1CCN(Cc2ccccc2)CC1	-85.9*	-1.8%	6.3%
Cc1ccc(NC(=S)NC(=O)c2ccc(-c3ccc(Cl)cc3)o2)c(O)c1	?	-4.8%	·
COc1ccccc1CN1CCCC2(CCNCC2)C1	·	-2.9%	2.7%
C[C@@H]1CCN=C(N)S1	·	-0.8%	16.2%
Cc1ccccc1NC(=O)Nc1cccs1	?	-6.9%	-17.6%
O=C=Nc1ccc(Cc2ccc(N=C=O)cc2)cc1	·	0.2%	3.5%
CCCC(=O)Nc1ccc(OC[C@@H](O)CNC(C)C)c(C(C)=O)c1	·	0.4%[25.6 µM]	0.1%[25.6 µM]
CCC(=O)Nc1cccc(NC(=O)c2ccc(Br)cc2)c1	29.5	1.1%	·
COCCn1c(-c2ccc(OC)cc2)nc2ccccc21	37.2	-6.5%	-0.5%
COC(=O)CC1C(C)(C)C(OC(C)=O)[C@@]2(O)C=C3C4CC(=O)OC(c5ccoc5)[C@]4(C)CCC3[C@@]1(C)C2=O (some centres undefined)	·	-1.3%	6.3%
Cc1ccc(-n2c(C)cc(C3N=C(N)Nc4nc5ccccc5n43)c2C)c(C)c1 (centres undefined)	14.4	-1.0%	3.2%
Cc1ccc(CNC(=O)CSc2n[nH]c(N)n2)cc1	-92.8*	-2.3%	1.0%[2.29 µM]
O=C(CSCc1ccc(Br)cc1)Nc1ccc(S(=O)(=O)N2CCOCC2)cc1	39.1	-5.1%	-6.4%
COc1ccc(C=Nc2c(O)ccc3ccccc23)cc1OC	·	-2.3%[11.4 µM]	-8.8%[11.4 µM]
CCOC(=O)c1[nH]c2c(c1C)C(=O)CC(c1ccc(F)cc1)C2 (centres undefined)	-94.6*	1.2%	-4.8%
C=CCOc1c2ccc(C(=O)NCc3ccc(OC)cc3)cc2nn1C	-109.4*	-6.3%	6.3%
S=C(NCc1ccccc1Cl)NC1CCCC1	-88.3*	-2.5%	·
COc1ccc2[nH]cc(CCNc3ncnc4ccc(-c5ccc6c(c5)OCO6)cc34)c2c1	·	·	46.3%
CCCn1c(CN(C)Cc2ccccc2)nc2c1c(=O)n(C)c(=O)n2C	-22.3	0.5%	·
CCOC(=O)c1ccc(NC(=S)Nc2cccc(C)n2)cc1	-85.4*	-5.6%	·
SMILES	PNC inhibitor	ALOX12 inhib	15-hLO-2 inh
O=C1c2ccccc2C(=O)N1c1ccc(-c2nc3ccccc3o2)cc1	?	-2.5%	1.8%
CO[C@@H]1/C=C\O[C@]2(C)Oc3c(C)c(O)c4c(O)c(cc(O)c4c3C2=O)NC(=O)/C(C)=C\C=C/[C@H](C)[C@@H](O)[C@H](C)[C@H](O)[C@H](C)[C@H](OC(C)=O)[C@@H]1C	·	3.8%[11.4 µM]	-16.1%[11.4 µM]
Cc1ccc(-n2c(SCC(=O)NCCN3C(=O)CSC3=O)nnc2-c2ccccc2)cc1	31.3	-0.4%	·
COc1ccccc1-c1nc(N(C)C)c2ccccc2n1	·	·	-10.6%
CCc1cccc(NC(=O)CSCc2cc(=O)[nH][nH]2)c1	?	1.4%	10.0%
Cc1cccc(C)c1NC(=O)C(=O)NCCCN1CCOCC1	-11.2	-0.1%	·
Cc1cc(=O)c2c(O)cc(O)c(C)c2o1	·	-7.2%	0.6%
CCN1C(=O)C(CC(=O)Nc2ccc(OC)cc2)N(Cc2cccs2)C1=S (centres undefined)	-7.9	-0.7%	-14.8%
O=C(Nc1ccccc1Cl)N1CCN(C/C=C/c2ccccc2)CC1	-90.9*	1.5%	·
Cc1cccc(C)c1OCc1nc2ccccc2c(=O)n1/N=C/c1ccc(OCC(=O)O)cc1	-26.4	0.0%	·
COc1ccc(C2C(C(=O)O)CC(=O)N2c2ccc(OC)cc2)cc1 (centres undefined)	-13.6	0.8%	0.9%
O=C(Nc1ccc(F)cc1)N1CCN(C/C=C/c2ccccc2)CC1	24.1	-2.3%	30.6%
CCNc1ncc2nc(-c3cc(F)cc(F)c3)c(=O)n(C[C@H]3CCCO3)c2n1	·	·	6.9%
CCCCCC(=O)Cc1cc(O)cc(O)c1C(=O)Oc1cc(CC(=O)CCCCC)c(C(=O)O)c(OC)c1	·	4.2%	-2.6%
Nc1nc(-c2ccccc2)cc(N2CCCCC2)n1	-106.2*	3.5%	13.7%
Cc1ccccc1CS(=O)(=O)Cc1ccc(C(=O)NCCCN2CCOCC2)o1	-89.8*	-4.1%	-3.7%
Cc1ccc(C(=O)NN2C(=O)CSC2=S)cc1	-84.3*	-6.4%	·
CCC1(C)Cc2c(sc3nc(SCC(=O)O)[nH]c(=O)c23)CO1 (centres undefined)	-102.3*	-1.7%	5.6%
CSc1ccccc1N=CC1=C(O)CC(C)(C)CC1=O	-100.0*	-5.0%	·
CCCCOc1ccc(Cl)cc1CSc1nnc(C)n1N	-97.1*	-2.1%	-2.5%
O=C(Nc1ccccc1N1CCCC1)c1ccc(Br)o1	10.0	0.8%	-1.7%
CCCCc1ccc(NC(=S)Nc2ccc(Nc3ccc(OC)cc3)cc2)cc1	10.8	?	·
CCCCCCc1ccc(-c2ncc(N)cn2)cc1	?	-6.5%	16.5%
COc1cc([C@@H]2c3cc4c(cc3[C@@H](O[C@@H]3O[C@H]5CO[C@@H](C)O[C@@H]5[C@@H](O)[C@H]3O)[C@@H]3COC(=O)[C@@H]23)OCO4)cc(OC)c1O	·	-7.1%	5.6%
CCOCC(=O)Nc1nc2ccc(OCC)cc2s1	?	-4.9%	-3.8%
SMILES	PNC inhibitor	ALOX12 inhib	15-hLO-2 inh
COCCn1c(=O)c(-c2ccccc2)nc2cnc(OC)nc21	·	·	-2.8%
COc1ccc(NC(=O)N2CCC3(CC2)CCN(C(=O)c2cccc(F)c2)CC3)cc1	·	5.4%	4.3%
CCN(C(=O)c1ccco1)c1nnc(-c2ccc(OC)cc2)s1	-100.0*	5.0%	·
O=C(c1cccs1)N1CCC(N2CCN(c3ccccc3)CC2)CC1	-3.0	-7.3%	-1.8%
Nc1nc(Cl)nc2c1ncn2[C@@H]1O[C@@H](COP(=O)(O)OP(=O)(O)OP(=O)(O)O)[C@@H](O)[C@H]1O	·	-3.5%	3.0%
Cc1ccnc(SCc2cc(=O)c(OC(=O)c3ccc(Br)o3)co2)n1	-82.6*	-5.8%	·
Cc1ccc(C(=O)O[C@@H](C(=O)O)[C@@H](OC(=O)c2ccc(C)cc2)C(=O)O)cc1 (tested in a mixture with another compound)	·	3.4%	-4.7%
CCn1c2ccccc2c2cc(NC(=O)c3ccc(Br)o3)ccc21	?	-7.4%	3.16µM*
Cc1ccc(NC2=C/C(=N/S(=O)(=O)c3cccs3)c3ccccc3C2=O)cc1	-100.9*	1.1%	·
